Bioassay records from PubChem BioAssay.
Compounds with a hit are over-represented: about 2.1% of the library has one in this group of screens.
Nrf2 ARE act = qHTS of Nrf2 Activators | AREc32 ARE-luciferase reporter (MCF7-derived line), luminescence, 24 h | Potency, µM (highest dose often 46.1 µM), for inactives: at the highest dose activation, most hits filed as activators | hit rate 0.31% among 410,000 | AID 624171, 2012; further: potency means the concentration at half of the fitted maximal effect; % of control where 0% means no effect; nearly all actives have a fitted effect of over 65% in size
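AREc32_Fluc, 1000 cells/well, OPTI-MEM + 5% FBS, o/n 37 deg C 5% CO2; 23 nL cpd by pin tool, 24 hr; Steady-Glo 30 min RT, luminescence.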
A549 tox-1 = Nrf2 qHTS screen for inhibitors: counterscreen for cytotoxicity. A549 ARE-Fluc cells, CellTiter-Fluor viability, 18-24 h. Potency, µM (top dose mostly 46 µM), inactives show at the highest dose activity change, negative = cytotoxicity, actives largely listed as inhibitors. hit rate 0.16% among 390,000. AID 504648, 2011; further: potency means the concentration at half of the fitted maximal effect; on the % scale 0 is the no-effect control and ±100 the full control effect
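Cytotoxicity counterscreen: CellTiter-Fluor fluorescence was measured in A549 ARE_Fluc cells after 18-24 h of compound exposure in a concentration series. The subsequent BugLite luminescent read reports ARE-luciferase activity.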
TSG101-PTAP inh = qHTS Assay for Iinhibitors of HIV-1 Budding by Blocking the Interaction of PTAP/TSG101; Fluorescence polarization, FITC-PTAP peptide / Tsg101 binding; Tumor susceptibility gene 101 protein (Homo sapiens), Q99816; Potency, µM (doses to about 115 µM), without a hit: at the top dose activity change, negative = inhibition, hits mostly inhibitors; 340,000 tested, under 10 active; active means well fitted inhibition curve with a large enough effect in the main read-out, with a control signal flat, not every such curve was filed as active; inconclusive means small, poorly fitted or top-dose-only effect, or effect the other way, or a change in a side signal; inactive means no such curve, though single readings can be large or run the other way; further: potency means the concentration at half of the fitted maximal effect; % of control where 0% means no effect
Target sequence (Q99816 whole entry, looked up): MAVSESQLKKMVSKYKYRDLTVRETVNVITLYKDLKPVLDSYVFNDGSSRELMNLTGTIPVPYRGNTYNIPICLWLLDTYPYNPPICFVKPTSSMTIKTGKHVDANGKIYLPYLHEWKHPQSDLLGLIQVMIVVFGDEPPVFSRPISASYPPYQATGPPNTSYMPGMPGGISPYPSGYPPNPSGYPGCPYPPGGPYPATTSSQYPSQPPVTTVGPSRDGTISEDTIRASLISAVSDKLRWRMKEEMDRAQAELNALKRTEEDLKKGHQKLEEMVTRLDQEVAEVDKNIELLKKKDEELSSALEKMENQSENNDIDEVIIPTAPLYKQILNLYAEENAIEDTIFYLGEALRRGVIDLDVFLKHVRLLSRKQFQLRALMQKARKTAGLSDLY
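Fluorescence anisotropy tracks displacement of a FITC-tagged PTAP peptide (50 nM) from the Tsg101 binding domain (10 uM), following a 20 min room-temperature incubation at pH 7.5.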
miR-21 act = qHTS Assay for Modulators of miRNAs and/orActivators of miR-21 | HeLa miR-21 FLuc reporter, luciferase, 48 h | Potency, µM (top dose mostly 38.3 µM), for inactives: at the top dose activity change, positive = activation, usual class: activators | 340,000 tested, under 10 active;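 further: % of control where 0% means no effect; miR-21 action dims this reporter so a rising signal means less miR-21 action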
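HeLa miR-21-FLuc reporter line, endogenous miR-21; 2000 cells/well in DMEM/10% FBS; compound titration up to ~40uM final, 48 h, 37 degree Celsius; luciferase detection reagent, 15 min lysis, CCD luminescence.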
Nrf2 block = Nrf2 qHTS screen for inhibitors; A549 ARE-Fluc reporter, luciferase luminescence, 18-24 h; Potency, µM (series often up to 46 µM), for the others: top-dose activity change, negative = inhibition, actives largely listed as inhibitors; hit rate 2.1% among 360,000; AID 504444, 2011; further: potency means the concentration at half of the fitted maximal effect; on the % scale 0 is the no-effect control and ±100 the full control effect; nearly all actives have a fitted effect of over 60% in size
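Nrf2 function is reported as luminescence of an ARE-controlled luciferase in A549 cells. Compounds were tested at several concentrations, and a CellTiter-Fluor read on the same wells flagged cytotoxicity.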
Glioma ERSR ind = qHTS for Inducers of the Endoplasmic Reticulum Stress Response (ERSR) in Human Glioma: qHTS; Potency, µM, for inactives: at the top dose activation, usual class: activators; U87-MG GRP78 promoter luciferase reporter, 16 h; AID 602332, 2012; hit rate 0.02% among 420,000; further: potency means the concentration at half of the fitted maximal effect; series mostly up to about 76 µM; % of control where 0% means no effect; nearly all actives have a fitted effect of over 35% in size
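Stably transfected U87-MG human glioma cells carrying a GRP78-based luminescent sensor were seeded at 1000 cells/well, pin-dosed with compounds and incubated 16 h. Luciferase reagent was then added, and end-point luminescence was read after 10 min at room temperature.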
FLuc counter 3 = Nrf2 qHTS screen for inhibitors: Purified Fluc Biochemical Counterscreen for Hit Validation; shares compounds with Nrf2 block; purified firefly luciferase, luminescence inhibition; Potency, µM (highest dose often 57.5 µM), for inactives: at the highest dose activity change, negative = inhibition, usual class: inhibitors; hit rate 4% among 1,400; further: potency means the concentration at half of the fitted maximal effect; on the % scale 0 is the no-effect control and ±100 the full control effect; nearly all actives have a fitted effect of over 65% in size
A549 tox-2 = Nrf2 qHTS screen for inhibitors: A549 ARE-Fluc Cytotoxicity Counterscreen for Hit Validation; Potency, µM (top dose mostly 46.1 µM), for the others: at the highest dose activity change, negative = cytotoxicity, usual class: inhibitors; AID 720523, 2013; A549 ARE-Fluc cells, cytotoxicity counterscreen; hit rate 2% among 1,400; shares compounds with Nrf2 block;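 further: potency means the concentration at half of the fitted maximal effect; cells exposed to compounds for 18 to 24 hours; on the % scale 0 is the no-effect control and ±100 the full control effect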
ARE-Fluc inh = Nrf2 qHTS screen for inhibitors: Nrf2 A549 ARE-Fluc Confirmation Assay for Hit Validation; shares compounds with Nrf2 block; A549 ARE-firefly luciferase reporter, luminescence; hit rate 74% among 1,400; Potency, µM (titrated, usually from 46.1 µM), without a hit: at the top dose activity change, negative = inhibition, usual class: inhibitors; further: potency means the concentration at half of the fitted maximal effect; on the % scale 0 is the no-effect control and ±100 the full control effect; nearly all actives have a fitted effect of over 65% in size
Starred values were filed as active, the others as inactive. Unless noted, the call rests on the fitted dose curve; in most records, active means well fitted curve in the direction sought with a large enough effect; inconclusive means small, poorly fitted or top-dose-only effect, or another doubt; inactive means no such curve, though single readings can be large; an effect the other way counts as inactive or inconclusive.

`C[C@@H]1C[C@H]2[C@@H]3CCC4=CC(=O)C=C[C@]4(C)[C@@]3(F)[C@@H](O)C[C@]2(C)[C@@]1(O)C(=O)CO` gave Nrf2 ARE act -0.9%, A549 tox-1 -9.3%, TSG101-PTAP inh -4.3%, Nrf2 block 0.0046µM*, Glioma ERSR ind -4.1%, FLuc counter 3 1.1%, A549 tox-2 -4.1% and ARE-Fluc inh 0.0052µM*.
Screening Cn1c(-c2ccc(S(=O)(=O)N3CCCC3)cc2)csc1=Nc1ccc(Cl)c(Cl)c1 returned Nrf2 ARE act -0.9%, A549 tox-1 -4.5%, miR-21 act 9.2%, Nrf2 block 3.26µM*, Glioma ERSR ind -1.5%, FLuc counter 3 inconclusive, A549 tox-2 -13.4% and ARE-Fluc inh 6.51µM*.
CC1(C)O[C@@H]2C[C@H]3[C@@H]4CCC5=CC(=O)CC[C@]5(C)[C@@]4(F)[C@@H](O)C[C@]3(C)[C@]2(C(=O)CCl)O1 was read as Nrf2 ARE act 0.6%, A549 tox-1 -12.1%, TSG101-PTAP inh -1.4%, Nrf2 block 0.0116µM*, Glioma ERSR ind -1.5%, FLuc counter 3 3.4%, A549 tox-2 -10.6% and ARE-Fluc inh 0.0082µM*.
Screening Clc1ccc(-n2cccc2CN2CCOc3ccc(CN4CCOCC4)cc3C2)nc1 returned Glioma ERSR ind -0.8%.
COc1ccc2c(c1)N(C)/C(=C/c1cccc[n+]1C)S2 was read as Nrf2 ARE act 3.1%, A549 tox-1 16.4µM*, TSG101-PTAP inh 0.2%, miR-21 act inconclusive, Nrf2 block 3.26µM*, Glioma ERSR ind -4.1%, FLuc counter 3 -1.1%, A549 tox-2 inconclusive and ARE-Fluc inh 4.11µM*.
Screening CC(=O)C12OC(C)(C)OC1CC1C3CCC4=CC(=O)C=CC4(C)C3(F)C(O)CC12C (stereo not given) returned Nrf2 ARE act 2.5%, A549 tox-1 12.8%, TSG101-PTAP inh -4.0%, Nrf2 block 0.0082µM*, Glioma ERSR ind 1.6%, FLuc counter 3 0.2%, A549 tox-2 -11.8% and ARE-Fluc inh 0.0065µM*.
`COc1ccc2ccccc2c1CN1CCOc2ccc(CN3CCN(CCO)CC3)cc2C1` gave Glioma ERSR ind -3.7%.
For COc1cccc(NC(=O)c2ccc(-c3nc(COc4ccc(C)cc4)c(C)o3)cc2)c1 the results were Nrf2 ARE act 3.0%, A549 tox-1 -1.3%, miR-21 act 7.1%, Nrf2 block 5.17µM*, Glioma ERSR ind -1.1%, FLuc counter 3 -12.0%, A549 tox-2 -11.6% and ARE-Fluc inh inconclusive.
For CCn1c(/C=C/c2ccccc2C)nc2ccccc2c1=O the results were Nrf2 ARE act 26.5%, A549 tox-1 5.7%, TSG101-PTAP inh -3.3%, miR-21 act -38.3%, Nrf2 block 5.4% and Glioma ERSR ind 1.2%.
For COc1cc(NC(=O)c2ccc(-c3nc(CSc4ccccc4)c(C)o3)cc2)cc(OC)c1 the results were Nrf2 ARE act 0.1%, A549 tox-1 0.0%, miR-21 act 24.8%, Nrf2 block 7.31µM*, Glioma ERSR ind 0.5%, FLuc counter 3 -14.8%, A549 tox-2 -7.6% and ARE-Fluc inh 7.31µM*.
CC/C=C1/N=C2C(=O)N(C)C(=O)N=C2N(C)N1 was read as A549 tox-1 -5.6%, Nrf2 block inconclusive and Glioma ERSR ind -9.4%.
`Cc1c(C(=O)NCc2ccc3c(c2)OCO3)cnn1-c1ncc2c(n1)-c1ccccc1CC2` gave Glioma ERSR ind 2.8%.
For Cc1ncnc2nc[nH]c12 the results were Glioma ERSR ind -7.1%, FLuc counter 3 -2.1%, A549 tox-2 -28.1% and ARE-Fluc inh 5.8µM*.
Screening CCCCOc1ccc(/C=C/C(=O)Nc2ccc([N+](=O)[O-])cc2C)cc1 returned Nrf2 ARE act 0.5%, A549 tox-1 -0.1%, TSG101-PTAP inh -2.2%, miR-21 act -4.0%, Nrf2 block inconclusive and Glioma ERSR ind -4.1%.
Screening CC(C)(C)c1nnc(NS(=O)(=O)c2ccccc2)s1 returned Glioma ERSR ind -4.4%.
For C[C@@H]1C[C@H]2[C@@H]3CCC4=CC(=O)C=C[C@]4(C)[C@@]3(F)[C@@H](O)C[C@]2(C)[C@H]1C(=O)CO the results were Nrf2 ARE act -0.6%, A549 tox-1 -0.9%, TSG101-PTAP inh 1.5%, miR-21 act -27.1%, Nrf2 block 0.0184µM*, Glioma ERSR ind -2.6%, FLuc counter 3 3.2%, A549 tox-2 -15.1% and ARE-Fluc inh 0.0146µM*.
`Cc1ccc(SCc2nc(-c3ccc(C(=O)Nc4cc(C)ccc4C)cc3)oc2C)cc1` gave Nrf2 ARE act 0.7%, A549 tox-1 -2.5%, miR-21 act 1.0%, Nrf2 block 5.8µM*, Glioma ERSR ind -0.2%, FLuc counter 3 -1.8%, A549 tox-2 -5.7% and ARE-Fluc inh 7.31µM*.
For CN1/C(=C/c2cccc[n+]2C)Sc2ccccc21 the results were Nrf2 ARE act -0.6%, A549 tox-1 11.6µM*, TSG101-PTAP inh 1.1%, miR-21 act inconclusive, Nrf2 block 0.82µM*, Glioma ERSR ind 1.9%, FLuc counter 3 -1.2%, A549 tox-2 inconclusive and ARE-Fluc inh 2.06µM*.
O=C1CCC[C@@H]2C[C@@]3(C[C@@H]4CCN1[C@H]24)Nc1cc([N+](=O)[O-])ccc1NC3=NCc1ccccc1 was read as Glioma ERSR ind -2.3%.
